# From PubChem BioAssay (EPA / NIEHS)
# Records with an inconclusive call do not appear. Activity calls are given as the source filed them. How the source made its calls, unless noted: active means hit-call score of the fitted dose curve at least 0.9, where 1 is the maximum; inactive means score below 0.9.
# Assay: CCTE_Harrill_HTTr_Viability_MCF7: CCTE's 6-hour Cell Viability Assessment for the High-Throughput Transcriptomics (HTTr) Platform, in MCF-7 cells cultured in DMEM + 10% fetal bovine serum, Harrill Lab (AID 2284010)
# Method in brief: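 Cells were dosed with chemicals in an eight-point dilution series, imaged 6 hours later for propidium iodide uptake, and the endpoint was analyzed by bidirectional fitting against DMSO as negative control.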
Compound,outcome,AC50
Clc1ccc(C2(Cn3cncn3)CC(Br)CO2)c(Cl)c1 (stereo unspecified),inactive,–
CC(C)C1CCC(Cc2ccc(Cl)cc2)C1(O)Cn1cncn1 (stereo unspecified),inactive,–
CCC[CH2][Sn]([CH2]CCC)([CH2]CCC)[O]C(=O)c1ccccc1,–,15.6 µM (active)
COc1ccc(C(O)(c2cncnc2)C2CC2)cc1 (stereo unspecified),inactive,–
CN(C)N=O,inactive,–
NC(=O)CF,inactive,–
Nc1ccc(N=Nc2ccc(-c3ccc(N=Nc4c(S(=O)(=O)O)cc5cc(S(=O)(=O)O)c(N=Nc6ccccc6)c(O)c5c4N)cc3)cc2)c(N)c1,inactive,–
ClC1=C(Cl)[C@]2(Cl)[C@H]3[C@H]([C@H]4C=C[C@H]3C4)[C@@]1(Cl)C2(Cl)Cl,inactive,–
CCc1ccccc1C,inactive,–
Nc1cccc2ccccc12,–,37.4 µM (active)
ClC(Cl)=C(Cl)C(Cl)=C(Cl)Cl,inactive,–
C[C@]12CC[C@H](O)CC1=CC[C@@H]1[C@@H]2CC[C@]2(C)C(=O)CC[C@@H]12,inactive,–
COc1ccc(C=O)cc1,inactive,–
CCCCCCCCC(=O)NCc1ccc(O)c(OC)c1,inactive,–
CC(C)OC(=O)Nc1ccccc1,inactive,–
O=CC=O,inactive,–
CC1CCCCC1NC(=O)Nc1ccccc1 (stereo unspecified),inactive,–
[O-][Cl+2]([O-])O,inactive,–
N#CCCO,inactive,–

Compound,outcome,AC50
Oc1ccc(-c2ccccc2)cc1,inactive,–
COc1cc2c(cc1OC)[C@@]13CCN4CC5=CCO[C@H]6CC(=O)N2[C@H]1[C@H]6[C@H]5C[C@H]43,inactive,–
O=S(=O)(c1ccc(Cl)cc1)c1ccc(Cl)cc1,inactive,–
CC1(C)Cc2cccc(O)c2O1,inactive,–
CCCCCCCCCl,inactive,–
C[C@@H](Oc1ccc(Cl)cc1Cl)C(=O)O,inactive,–
Oc1c(I)cc(I)cc1I,inactive,–
O=C(O)C(F)(F)C(F)(F)C(F)(F)C(F)(F)C(F)(F)C(F)(F)F,inactive,–
CCOC(=O)Nc1cccc(OC(=O)Nc2ccccc2)c1,inactive,–
CC1(C)CCC(Cc2ccc(Cl)cc2)C1(O)Cn1cncn1 (stereo unspecified),inactive,–
Nc1ccc(-c2ccc(N)c(Cl)c2)cc1Cl,inactive,–
P.[In],inactive,–
CCOP(=S)(OCC)Oc1ccc(S(C)=O)cc1 (stereo unspecified),inactive,–
CCCCOCCOC(C)=O,inactive,–
Cc1ccc(N)cc1Cl,inactive,–
Oc1cccc2cccnc12,inactive,–
C=CC#N,inactive,–
CC(Br)C(=O)O (stereo unspecified),inactive,–

# Assay: CCTE_Harrill_HTTr_Apoptosis_MCF7: CCTE's 6-hour Apoptosis Assessment for the High-Throughput Transcriptomics (HTTr) Platform, in MCF-7 cells cultured in DMEM + 10% fetal bovine serum, Harrill Lab (AID 2284011)
# Method in brief: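 High-content imaging of CellEvent Caspase 3/7 Green signal follows a six-hour exposure, with eight concentrations per chemical. MCF-7 cells grown in DMEM plus 10% fetal bovine serum; activity fitted in both directions against DMSO.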
Compound,outcome,AC50
Clc1ccc(C2(Cn3cncn3)CC(Br)CO2)c(Cl)c1 (stereo unspecified),inactive,–
CC(C)C1CCC(Cc2ccc(Cl)cc2)C1(O)Cn1cncn1 (stereo unspecified),inactive,–
CCC[CH2][Sn]([CH2]CCC)([CH2]CCC)[O]C(=O)c1ccccc1,–,11.5 µM (active)
COc1ccc(C(O)(c2cncnc2)C2CC2)cc1 (stereo unspecified),inactive,–
CN(C)N=O,inactive,–
NC(=O)CF,inactive,–
Nc1ccc(N=Nc2ccc(-c3ccc(N=Nc4c(S(=O)(=O)O)cc5cc(S(=O)(=O)O)c(N=Nc6ccccc6)c(O)c5c4N)cc3)cc2)c(N)c1,inactive,–
ClC1=C(Cl)[C@]2(Cl)[C@H]3[C@H]([C@H]4C=C[C@H]3C4)[C@@]1(Cl)C2(Cl)Cl,inactive,–
CCc1ccccc1C,inactive,–
Nc1cccc2ccccc12,inactive,–
ClC(Cl)=C(Cl)C(Cl)=C(Cl)Cl,inactive,–
C[C@]12CC[C@H](O)CC1=CC[C@@H]1[C@@H]2CC[C@]2(C)C(=O)CC[C@@H]12,inactive,–
COc1ccc(C=O)cc1,inactive,–
CCCCCCCCC(=O)NCc1ccc(O)c(OC)c1,inactive,–
CC(C)OC(=O)Nc1ccccc1,inactive,–
O=CC=O,inactive,–
CC1CCCCC1NC(=O)Nc1ccccc1 (stereo unspecified),inactive,–
[O-][Cl+2]([O-])O,inactive,–
N#CCCO,inactive,–

Compound,outcome,AC50
Oc1ccc(-c2ccccc2)cc1,inactive,–
COc1cc2c(cc1OC)[C@@]13CCN4CC5=CCO[C@H]6CC(=O)N2[C@H]1[C@H]6[C@H]5C[C@H]43,inactive,–
O=S(=O)(c1ccc(Cl)cc1)c1ccc(Cl)cc1,inactive,–
CC1(C)Cc2cccc(O)c2O1,inactive,–
CCCCCCCCCl,inactive,–
C[C@@H](Oc1ccc(Cl)cc1Cl)C(=O)O,inactive,–
Oc1c(I)cc(I)cc1I,inactive,–
O=C(O)C(F)(F)C(F)(F)C(F)(F)C(F)(F)C(F)(F)C(F)(F)F,inactive,–
CCOC(=O)Nc1cccc(OC(=O)Nc2ccccc2)c1,inactive,–
CC1(C)CCC(Cc2ccc(Cl)cc2)C1(O)Cn1cncn1 (stereo unspecified),inactive,–
Nc1ccc(-c2ccc(N)c(Cl)c2)cc1Cl,inactive,–
P.[In],inactive,–
CCOP(=S)(OCC)Oc1ccc(S(C)=O)cc1 (stereo unspecified),inactive,–
CCCCOCCOC(C)=O,inactive,–
Cc1ccc(N)cc1Cl,inactive,–
Oc1cccc2cccnc12,inactive,–
C=CC#N,inactive,–
CC(Br)C(=O)O (stereo unspecified),inactive,–

# Assay: CCTE_Harrill_HTTr_CellCount_MCF7: CCTE's Cell Proliferation Assessment for the High-Throughput Transcriptomics (HTTr) Platform, Harrill Lab (AID 2284012; active means hit-call score of the fitted dose curve at least 0.9, where 1 is the maximum;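 further: count of Hoechst-stained nuclei per well by high-content imaging in MCF-7 cells; cells exposed to compound for six hours; intended direction is loss of nuclei count meaning fewer cells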)
# Method in brief: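 Chemicals in eight-point dilution series are added to MCF-7 cells for six hours, nuclei are stained with Hoechst and imaged, and per-well nuclei counts are fitted in both directions relative to DMSO controls.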
Compound,outcome,AC50
Clc1ccc(C2(Cn3cncn3)CC(Br)CO2)c(Cl)c1 (stereo unspecified),inactive,–
CC(C)C1CCC(Cc2ccc(Cl)cc2)C1(O)Cn1cncn1 (stereo unspecified),inactive,–
CCC[CH2][Sn]([CH2]CCC)([CH2]CCC)[O]C(=O)c1ccccc1,–,17.9 µM (active)
COc1ccc(C(O)(c2cncnc2)C2CC2)cc1 (stereo unspecified),inactive,–
CN(C)N=O,inactive,–
NC(=O)CF,inactive,–
Nc1ccc(N=Nc2ccc(-c3ccc(N=Nc4c(S(=O)(=O)O)cc5cc(S(=O)(=O)O)c(N=Nc6ccccc6)c(O)c5c4N)cc3)cc2)c(N)c1,inactive,–
ClC1=C(Cl)[C@]2(Cl)[C@H]3[C@H]([C@H]4C=C[C@H]3C4)[C@@]1(Cl)C2(Cl)Cl,inactive,–
CCc1ccccc1C,inactive,–
Nc1cccc2ccccc12,inactive,–
ClC(Cl)=C(Cl)C(Cl)=C(Cl)Cl,inactive,–
C[C@]12CC[C@H](O)CC1=CC[C@@H]1[C@@H]2CC[C@]2(C)C(=O)CC[C@@H]12,inactive,–
COc1ccc(C=O)cc1,inactive,–
CCCCCCCCC(=O)NCc1ccc(O)c(OC)c1,inactive,–
CC(C)OC(=O)Nc1ccccc1,inactive,–
O=CC=O,inactive,–
CC1CCCCC1NC(=O)Nc1ccccc1 (stereo unspecified),inactive,–
[O-][Cl+2]([O-])O,inactive,–
N#CCCO,inactive,–

Compound,outcome,AC50
Oc1ccc(-c2ccccc2)cc1,inactive,–
COc1cc2c(cc1OC)[C@@]13CCN4CC5=CCO[C@H]6CC(=O)N2[C@H]1[C@H]6[C@H]5C[C@H]43,inactive,–
O=S(=O)(c1ccc(Cl)cc1)c1ccc(Cl)cc1,inactive,–
CC1(C)Cc2cccc(O)c2O1,inactive,–
CCCCCCCCCl,inactive,–
C[C@@H](Oc1ccc(Cl)cc1Cl)C(=O)O,inactive,–
Oc1c(I)cc(I)cc1I,inactive,–
O=C(O)C(F)(F)C(F)(F)C(F)(F)C(F)(F)C(F)(F)C(F)(F)F,inactive,–
CCOC(=O)Nc1cccc(OC(=O)Nc2ccccc2)c1,inactive,–
CC1(C)CCC(Cc2ccc(Cl)cc2)C1(O)Cn1cncn1 (stereo unspecified),inactive,–
Nc1ccc(-c2ccc(N)c(Cl)c2)cc1Cl,inactive,–
P.[In],inactive,–
CCOP(=S)(OCC)Oc1ccc(S(C)=O)cc1 (stereo unspecified),inactive,–
CCCCOCCOC(C)=O,inactive,–
Cc1ccc(N)cc1Cl,inactive,–
Oc1cccc2cccnc12,inactive,–
C=CC#N,inactive,–
CC(Br)C(=O)O (stereo unspecified),inactive,–
